Consider 24 compounds from the supplement of paper PMC10127200.

Test in all cases: Euclidean distance of Cell Painting phenotypic profile (signed KS, 77 features) to DMSO centroid (dimensionless distance); 5 or 10 uM (library dependent); higher = stronger phenotypic change vs DMSO (phenoactivity)
What all share (settings): 48 h

In experiment [1] the test system is 786-O. Summed up: (§1)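 Five cancer lines and a healthy fibroblast line received library compounds at 10 or 5 uM (library-dependent, 0.1% DMSO final) for 48 h. Stained cells were imaged confocally at 20X (9 fields/well). Harmony extracted 77 features, each scored as a signed Kolmogorov-Smirnov statistic against same-plate vehicle wells. Profiles were plate-position corrected, correlation-weighted and replicate-averaged at the top dose. Phenoactivity is the Euclidean distance from each profile to the median vehicle profile.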

For experiment [2], the system named is A549. Summed up:
as §1

Experiment [3] relates to DU145. A digest of the protocol:
as §1

Experiment [4] concerns FB. A digest of the protocol: as §1
Experiment [5] concerns HEPG2. A digest of the protocol: as §1
In experiment [6] the test system is OVCAR4. Summed up: as §1

Structures can show the parent of a compound that is named as a salt.

`C#Cc1cccc(Nc2ncnc3cc(OCCOC)c(OCCO)cc23)c1`: the Euclidean distance in experiment [1] was 1.88; in experiment [2], 1.49; in experiment [3], 1.82; in experiment [4] it was 2.87; in experiment [5] it was 1.07; in experiment [6], 2.03.

`C/C=C1\[C@H]2C=C(C)C[C@]1(N)c1ccc(=O)[nH]c1C2` [(-)-Huperzine A (HupA)]: the Euclidean distance in experiment [1] stood at 1.09; in experiment [2], 0.676; in experiment [3], 0.79; in experiment [4], 0.881; in experiment [5] it was 0.528; in experiment [6] it was 1.07.

Turning to `Cc1ccc(/C(=C\CN2CCCC2)c2cccc(/C=C/C(=O)O)n2)cc1` [Acrivastine], the Euclidean distance is 1.08 in experiment [1]; 0.966 in experiment [2]; 1.03 in experiment [3]; 0.976 in experiment [4]; 0.729 in experiment [5]; 1.02 in experiment [6].

As for `CN(C)c1ccc2nc3ccc(=[N+](C)C)cc-3sc2c1` [Methylene Blue], the Euclidean distance in experiment [1] came out at 2.57; in experiment [2] it was 2.62; in experiment [3], 1.71; in experiment [4], 3.26; in experiment [5], 2.63; in experiment [6], 2.92.

For `Cn1ncnc1[C@H]1c2n[nH]c(=O)c3cc(F)cc(c23)N[C@@H]1c1ccc(F)cc1`, the Euclidean distance in experiment [1] was determined as 1.03; in experiment [2], 1.17; in experiment [3], 0.939; in experiment [4], 1.27; in experiment [5], 1.56; in experiment [6], 0.901.

Turning to `Cc1ccc2nc(NCCN)c3ncc(C)n3c2c1`, the Euclidean distance in experiment [1] was determined as 0.585; in experiment [2], 1.64; in experiment [3], 1.21; in experiment [4], 1.55; in experiment [5], 2.99; in experiment [6], 1.57.

With `CC[C@@H](CO)NCCN[C@@H](CC)CO` [Ethambutol HCl], the Euclidean distance in experiment [1] came to 1.4; in experiment [2], 1.22; in experiment [3] it was 0.738; in experiment [4] it was 0.916; in experiment [5] it was 1.17; in experiment [6], 0.884.

`CCCSc1nc(N[C@@H]2C[C@H]2c2ccc(F)c(F)c2)c2nnn([C@@H]3C[C@H](OCCO)[C@@H](O)[C@H]3O)c2n1` [Ticagrelor]: the Euclidean distance was 0.66 in experiment [1]; 1.41 in experiment [2]; 1.07 in experiment [3]; 0.885 in experiment [4]; 0.977 in experiment [5]; 1.37 in experiment [6].

Consider `O=C1N=C(O)NC1(c1ccccc1)c1ccccc1` [Phenytoin sodium], for which the Euclidean distance in experiment [1] was found to be 0.57; in experiment [2], 0.743; in experiment [3], 0.884; in experiment [4], 1.08; in experiment [5], 0.937; in experiment [6], 1.27.

`C[C@]12CC[C@@H]3c4ccc(O)cc4CC[C@H]3[C@@H]1CC[C@@H]2O` [Estradiol]: the Euclidean distance is 1.17 in experiment [1]; 0.515 in experiment [2]; 2.36 in experiment [3]; 1.1 in experiment [4]; 0.515 in experiment [5]; 1.04 in experiment [6].

In the case of `Cc1ccc([C@@H]2O[C@H](CO)[C@@H](O)[C@H](O)[C@H]2O)cc1Cc1ccc(-c2ccc(F)cc2)s1` [Canagliflozin hemihydrate], the Euclidean distance in experiment [1] is 1.46; in experiment [2], 2.27; in experiment [3], 0.936; in experiment [4], 1.44; in experiment [5], 1.06; in experiment [6] it was 1.37.

Regarding `Cc1cc(C)cc(NC(=O)Cc2ccc(OC(C)(C)C(=O)O)cc2)c1` [Efaproxiral Sodium], the Euclidean distance came to 1.04 in experiment [1]; 0.727 in experiment [2]; 0.774 in experiment [3]; 0.966 in experiment [4]; 0.587 in experiment [5]; 0.981 in experiment [6].

Turning to `CCCCCCCCCC(=O)CC(O)S(=O)(=O)O` (centres undefined) [Sodium Houttuyfonate], the Euclidean distance in experiment [1] came out at 1.45; in experiment [2] it was 0.727; in experiment [3], 1.5; in experiment [4], 0.985; in experiment [5] it was 1.06; in experiment [6], 1.66.

As to `CC(C)(O/N=C(\C(=O)N[C@@H]1C(=O)N2C(C(=O)[O-])=C(C[n+]3ccccc3)CS[C@H]12)c1csc(N)n1)C(=O)O` [Ceftazidime], the Euclidean distance in experiment [1] was 1.39; in experiment [2], 0.613; in experiment [3], 0.815; in experiment [4], 1.06; in experiment [5], 0.385; in experiment [6], 1.62.

In the case of `CC(C)C[C@H](NC(=O)[C@H](Cc1ccccc1)NC(=O)c1cnccn1)B(O)O` [Bortezomib], the Euclidean distance in experiment [1] worked out at 5.28; in experiment [2], 3.87; in experiment [3], 6.56; in experiment [4], 6.53; in experiment [5] it was 4.55; in experiment [6], 5.51.

Consider `S=P(N1CC1)(N1CC1)N1CC1` [Thiotepa], for which the Euclidean distance in experiment [1] is 2.52; in experiment [2] it was 3.76; in experiment [3], 2.03; in experiment [4] it was 2.35; in experiment [5], 2.68; in experiment [6] it was 3.07.

For the compound `CCCCNc1cc(C(=O)O)cc(S(N)(=O)=O)c1Oc1ccccc1` [Bumetanide], the Euclidean distance in experiment [1] turned out to be 1.24; in experiment [2] it was 1.15; in experiment [3], 1.04; in experiment [4] it was 1.5; in experiment [5], 1.38; in experiment [6], 1.64.

Regarding `COc1cc(/C=C/C(=O)O)ccc1O` [Ferulic Acid], the Euclidean distance is 0.857 in experiment [1]; 0.966 in experiment [2]; 0.806 in experiment [3]; 0.925 in experiment [4]; 0.541 in experiment [5]; 1.73 in experiment [6].

Take `NS(=O)(=O)c1cc2c(cc1Cl)N=CNS2(=O)=O` [Chlorothiazide]: the Euclidean distance in experiment [1] was 1.21; in experiment [2], 0.957; in experiment [3], 1.22; in experiment [4] it was 1.35; in experiment [5], 0.662; in experiment [6], 0.734.

As to `C=C1CCN([C@H](C)[C@](O)(Cn2cncn2)c2ccc(F)cc2F)CC1` [Efinaconazole], the Euclidean distance in experiment [1] was 0.843; in experiment [2] it was 0.567; in experiment [3], 0.723; in experiment [4] it was 0.84; in experiment [5] it was 0.73; in experiment [6], 0.881.

On to `C[C@]12CC[C@H](O)CC1=CC[C@@H]1[C@@H]2CC[C@]2(C)C(n3cnc4ccccc43)=CC[C@@H]12` [Galeterone], for which the Euclidean distance was 0.604 in experiment [1]; 1.11 in experiment [2]; 0.901 in experiment [3]; 1.35 in experiment [4]; 2.1 in experiment [5]; 1.04 in experiment [6].

For `N[C@@H](Cc1cc(I)c(Oc2ccc(O)c(I)c2)c(I)c1)C(=O)O` [Liothyronine Sodium], the Euclidean distance was found to be 0.896 in experiment [1]; 0.796 in experiment [2]; 0.838 in experiment [3]; 1.56 in experiment [4]; 1.41 in experiment [5]; 0.927 in experiment [6].

`O=c1ccc2cc3ccoc3cc2o1` [Psoralen]: the Euclidean distance stood at 1.35 in experiment [1]; 0.643 in experiment [2]; 0.873 in experiment [3]; 1.16 in experiment [4]; 1.17 in experiment [5]; 1.04 in experiment [6].

Take `N=C1CCCN1Cc1[nH]c(=O)[nH]c(=O)c1Cl.O=c1[nH]c(=O)n([C@H]2C[C@H](O)[C@@H](CO)O2)cc1C(F)(F)F`: the Euclidean distance stood at 3.51 in experiment [1]; 3.48 in experiment [2]; 3.37 in experiment [3]; 1.25 in experiment [4]; 3 in experiment [5]; 3.04 in experiment [6].
